# Records with an inconclusive call do not appear. The source made the active and inactive calls. The calls were made as follows, unless noted: active = hit-call score of the fitted dose curve at least 0.9, where 1 is the maximum; inconclusive = response in the unintended direction; inactive = score below 0.9.
# Legend:
# [1] = biological target: human Acetylcholinesterase (AChE), ACHE (gene 43) (UniProt P22303); assay: NVS_ENZ_hAChE: NovaScreen (NVS) Enzymatic Assay for human Acetylcholinesterase (AChE) (AID 2283129)
# Sequence of human Acetylcholinesterase (AChE), ACHE (gene 43) (P22303 whole entry, looked up): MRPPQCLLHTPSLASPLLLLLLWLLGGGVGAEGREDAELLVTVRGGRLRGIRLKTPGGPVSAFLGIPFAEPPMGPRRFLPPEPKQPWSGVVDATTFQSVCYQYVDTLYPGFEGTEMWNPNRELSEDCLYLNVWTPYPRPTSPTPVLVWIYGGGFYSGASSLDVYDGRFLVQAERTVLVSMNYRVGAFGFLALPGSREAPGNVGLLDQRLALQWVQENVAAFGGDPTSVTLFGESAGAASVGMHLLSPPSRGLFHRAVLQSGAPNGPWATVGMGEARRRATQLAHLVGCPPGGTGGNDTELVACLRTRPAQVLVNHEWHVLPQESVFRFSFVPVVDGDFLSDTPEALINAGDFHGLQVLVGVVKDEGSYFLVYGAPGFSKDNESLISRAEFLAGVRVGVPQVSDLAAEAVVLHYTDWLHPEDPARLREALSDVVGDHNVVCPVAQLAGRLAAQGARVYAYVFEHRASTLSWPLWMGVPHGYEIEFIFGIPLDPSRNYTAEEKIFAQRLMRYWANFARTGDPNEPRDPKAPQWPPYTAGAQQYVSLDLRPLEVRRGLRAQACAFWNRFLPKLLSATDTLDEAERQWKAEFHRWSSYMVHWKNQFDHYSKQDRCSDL
# How it was run: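 Actives from a duplicate single-point screen (25 uM) were followed up in concentration series. Enzyme activity read by absorbance (colorimetric) 0.33 hour after dosing, cell-free, normalized to DMSO, with loss of signal scored.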
# [2] = biological target: Norway rat Vesicular Monoamine Transporter (VMAT2), neurotransmitter transporter, Slc18a2 (gene 25549) (UniProt Q01827); assay: NVS_TR_rVMAT2: NovaScreen (NVS) Transporter Assay for Norway rat Vesicular Monoamine Transporter (VMAT2), neurotransmitter transporter (AID 2283376);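 also: actives lower the bound radioligand signal below the DMSO level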
# Sequence of Norway rat Vesicular Monoamine Transporter (VMAT2), neurotransmitter transporter, Slc18a2 (gene 25549) (Q01827 whole entry, looked up): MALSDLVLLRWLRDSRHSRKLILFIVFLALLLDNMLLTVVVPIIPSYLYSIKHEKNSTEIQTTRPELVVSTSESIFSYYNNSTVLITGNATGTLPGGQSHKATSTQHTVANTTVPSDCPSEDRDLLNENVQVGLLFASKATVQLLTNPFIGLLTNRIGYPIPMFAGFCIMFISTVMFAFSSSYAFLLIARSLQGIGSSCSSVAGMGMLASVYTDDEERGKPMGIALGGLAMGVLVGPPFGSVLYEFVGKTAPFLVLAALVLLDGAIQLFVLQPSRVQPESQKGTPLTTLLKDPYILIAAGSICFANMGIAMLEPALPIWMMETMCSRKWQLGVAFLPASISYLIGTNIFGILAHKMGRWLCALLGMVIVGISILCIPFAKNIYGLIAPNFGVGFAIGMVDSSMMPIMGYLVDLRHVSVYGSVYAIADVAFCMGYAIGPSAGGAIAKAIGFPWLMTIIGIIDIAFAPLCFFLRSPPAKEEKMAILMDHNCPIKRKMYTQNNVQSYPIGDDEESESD
# How it was run: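 Binding endpoint from rat forebrain tissue, cell-free; 1 h incubation; filtered radioligand counted; 25 uM duplicate primary then dose series; DMSO negative control.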
# Caspase-1 (Homo sapiens) = Caspase-1 (Homo sapiens) (UniProt P29466); assay: NVS_ENZ_hCASP1: NovaScreen (NVS) Enzymatic Assay for human Caspase 1 (CASP1) (AID 2283132)
# Sequence of Caspase-1 (Homo sapiens) (P29466 whole entry, looked up): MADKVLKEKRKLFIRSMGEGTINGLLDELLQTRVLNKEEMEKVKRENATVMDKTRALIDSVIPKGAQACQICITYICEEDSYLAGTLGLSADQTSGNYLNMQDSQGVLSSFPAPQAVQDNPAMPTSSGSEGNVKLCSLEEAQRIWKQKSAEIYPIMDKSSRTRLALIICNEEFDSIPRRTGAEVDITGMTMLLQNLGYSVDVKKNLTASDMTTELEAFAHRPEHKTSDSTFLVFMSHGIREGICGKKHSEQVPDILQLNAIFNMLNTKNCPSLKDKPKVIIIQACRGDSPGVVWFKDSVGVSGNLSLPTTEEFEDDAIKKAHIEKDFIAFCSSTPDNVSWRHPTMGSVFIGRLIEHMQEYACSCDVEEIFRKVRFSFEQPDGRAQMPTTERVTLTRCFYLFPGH
# How it was run: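 Compounds were first tested in duplicate at 25 uM, with follow-up concentration series up to 50 uM. The bacterially expressed enzyme was read by fluorescence at 1 h post-dosing. Signal loss versus DMSO baseline indicates reduced enzyme activity.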
# [3] = test system: rat Monoamine Oxidase, MAO-A, Peripheral (MAOAP), gene 29253; assay: NVS_ENZ_rMAOAP: NovaScreen (NVS) Enzymatic Assay for rat Monoamine Oxidase, MAO-A, Peripheral (MAOAP) (AID 2283237)
# How it was run: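 Scintillation counting tracked MAO-A activity in a cell-free rat liver mitochondrial membrane prep, read 1.17 hours after compound addition. Single-point duplicate testing at 25 uM preceded concentration-response follow-up; activity was fitted relative to DMSO.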
# [4] = biological target: rat Monoamine Oxidase, MAO-B, Central (MAOBC), Maob (gene 25750) (UniProt P19643); assay: NVS_ENZ_rMAOBC: NovaScreen (NVS) Enzymatic Assay for rat Monoamine Oxidase, MAO-B, Central (MAOBC) (AID 2283238)
# Sequence of rat Monoamine Oxidase, MAO-B, Central (MAOBC), Maob (gene 25750) (P19643 whole entry, looked up): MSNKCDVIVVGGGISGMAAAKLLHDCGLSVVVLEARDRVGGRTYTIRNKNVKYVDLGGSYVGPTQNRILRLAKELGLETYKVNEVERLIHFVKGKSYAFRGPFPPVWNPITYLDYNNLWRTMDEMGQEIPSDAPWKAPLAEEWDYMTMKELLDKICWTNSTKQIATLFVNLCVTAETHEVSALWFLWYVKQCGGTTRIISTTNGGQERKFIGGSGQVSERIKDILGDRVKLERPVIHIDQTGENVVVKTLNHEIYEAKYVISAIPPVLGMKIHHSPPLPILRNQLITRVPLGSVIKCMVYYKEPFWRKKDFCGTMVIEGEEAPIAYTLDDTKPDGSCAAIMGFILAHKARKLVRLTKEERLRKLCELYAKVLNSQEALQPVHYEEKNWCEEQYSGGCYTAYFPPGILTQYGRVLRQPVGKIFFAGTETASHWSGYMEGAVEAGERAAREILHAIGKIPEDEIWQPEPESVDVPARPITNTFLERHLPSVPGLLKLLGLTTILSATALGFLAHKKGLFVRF
# How it was run: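 Here MAO-B activity in rat brain preparations is quantified radiometrically, counts taken at 1.17 hours. Concentration-response runs reach 50 uM, with plate controls, and values are fitted as loss of signal from the DMSO baseline.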
# [5] = test system: rat Monoamine Oxidase, MAO-A, Central (MAOAC), gene 29253; assay: NVS_ENZ_rMAOAC: NovaScreen (NVS) Enzymatic Assay for rat Monoamine Oxidase, MAO-A, Central (MAOAC) (AID 2283243);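 also: potency refers to inhibition seen as signal drop below DMSO baseline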
# How it was run: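 Single-concentration duplicate testing at 25 uM, then concentration-response for actives, in a lysate-based radiodetection MAO-A activity assay from rat brain. Enzyme activity measured 1.5 hours post-dosing; DMSO served as negative control and baseline.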
# [6] = biological target: human Caspase 2 (CASP2), CASP2 (gene 835) (UniProt P42575); assay: NVS_ENZ_hCASP2: NovaScreen (NVS) Enzymatic Assay for human Caspase 2 (CASP2) (AID 2283135)
# Sequence of human Caspase 2 (CASP2), CASP2 (gene 835) (P42575 whole entry, looked up): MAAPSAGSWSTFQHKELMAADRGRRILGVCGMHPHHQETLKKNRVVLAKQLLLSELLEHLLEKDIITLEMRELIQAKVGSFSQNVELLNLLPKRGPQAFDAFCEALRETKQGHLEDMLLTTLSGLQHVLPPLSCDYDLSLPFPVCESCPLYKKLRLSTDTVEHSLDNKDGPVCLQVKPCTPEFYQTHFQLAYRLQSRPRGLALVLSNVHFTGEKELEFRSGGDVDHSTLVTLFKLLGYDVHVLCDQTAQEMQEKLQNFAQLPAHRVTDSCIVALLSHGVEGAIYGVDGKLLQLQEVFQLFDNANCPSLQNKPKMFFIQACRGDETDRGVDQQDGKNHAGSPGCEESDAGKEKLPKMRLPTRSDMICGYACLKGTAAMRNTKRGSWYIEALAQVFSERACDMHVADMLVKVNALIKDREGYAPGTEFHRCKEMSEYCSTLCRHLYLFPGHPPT
# How it was run: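 Single-point duplicate testing at 25 uM preceded concentration series topping at 50 uM. Activity of the recombinant E. coli-derived protease was followed by fluorescent substrate cleavage 1 h post-dosing, relative to DMSO.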
# [7] = biological target: human Matrix Metalloproteinase-1 (MMP1), MMP1 (gene 4312) (UniProt P03956); assay: NVS_ENZ_hMMP1: NovaScreen (NVS) Enzymatic Assay for human Matrix Metalloproteinase-1 (MMP1) (AID 2283181)
# How it was run: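 Cell-free fluorescent substrate assay of human MMP1, read after 1 h. A single 25 uM duplicate screen was followed by concentration series to a maximum of 50 uM for actives meeting threshold; inhibition analysed against DMSO baseline.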
# [8] = biological target: rat CYP2C12, Cyp2c12 (gene 25011) (UniProt P11510); assay: NVS_ADME_rCYP2C12: NovaScreen (NVS) CYP450-related Enzyme Activity (ADME) Assay for rat CYP2C12 (AID 2283119)
# How it was run: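 Fluorescent-substrate turnover by recombinant rat CYP2C12, measured at 0.5 h, normalized to acetonitrile vehicle. Chemicals screened first at a single 10 uM concentration in duplicate, with concentration series for actives.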
# [9] = biological target: human AMP-activated Protein Kinase, alpha 1 (AMPKa1), PRKAA1 (gene 5562) (UniProt Q13131); assay: NVS_ENZ_hAMPKa1: NovaScreen (NVS) Enzymatic Assay for human AMP-activated Protein Kinase, alpha 1 (AMPKa1) (AID 2283130)
# How it was run: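 Compounds were screened in duplicate at 25 uM, and those reaching ~30% inhibition were titrated up to 50 uM. The enzyme was recombinant human AMPKα1, and kinase turnover was read by fluorescence/mobility shift 1 h post-dosing as loss of signal versus DMSO.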
# [10] = biological target: human Aurora Kinase A - serine/threonine-protein Kinase 6 (AurA), AURKA (gene 6790) (UniProt O14965); assay: NVS_ENZ_hAurA: NovaScreen (NVS) Enzymatic Assay for human Aurora Kinase A - serine/threonine-protein Kinase 6 (AurA) (AID 2283142)
# Sequence of human Aurora Kinase A - serine/threonine-protein Kinase 6 (AurA), AURKA (gene 6790) (O14965 whole entry, looked up): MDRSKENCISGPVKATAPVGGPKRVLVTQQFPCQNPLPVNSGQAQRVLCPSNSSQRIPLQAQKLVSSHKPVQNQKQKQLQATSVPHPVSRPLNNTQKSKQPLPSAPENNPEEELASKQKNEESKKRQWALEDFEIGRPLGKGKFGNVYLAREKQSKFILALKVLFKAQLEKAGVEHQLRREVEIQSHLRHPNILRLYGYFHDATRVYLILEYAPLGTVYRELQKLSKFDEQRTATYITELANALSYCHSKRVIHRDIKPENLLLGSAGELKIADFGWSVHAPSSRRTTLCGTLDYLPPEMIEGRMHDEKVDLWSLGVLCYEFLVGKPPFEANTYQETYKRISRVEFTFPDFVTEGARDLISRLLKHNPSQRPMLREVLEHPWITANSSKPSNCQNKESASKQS
# How it was run: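 Recombinant human AurA activity read by fluorescence after mobility-shift separation of product from substrate; 1 hour incubation. Chemicals first run in duplicate at 25 uM, then concentration series to 50 uM if over threshold; fitted relative to DMSO.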
# [11] = biological target: human Fibroblast Growth Factor Receptor 1 (FGFR1), FGFR1 (gene 2260) (UniProt P11362); assay: NVS_ENZ_hFGFR1: NovaScreen (NVS) Enzymatic Assay for human Fibroblast Growth Factor Receptor 1 (FGFR1) (AID 2283159);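 as to AC50: hits lower the signal so potencies describe inhibitors of the kinase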
# Sequence of human Fibroblast Growth Factor Receptor 1 (FGFR1), FGFR1 (gene 2260) (P11362 whole entry, looked up): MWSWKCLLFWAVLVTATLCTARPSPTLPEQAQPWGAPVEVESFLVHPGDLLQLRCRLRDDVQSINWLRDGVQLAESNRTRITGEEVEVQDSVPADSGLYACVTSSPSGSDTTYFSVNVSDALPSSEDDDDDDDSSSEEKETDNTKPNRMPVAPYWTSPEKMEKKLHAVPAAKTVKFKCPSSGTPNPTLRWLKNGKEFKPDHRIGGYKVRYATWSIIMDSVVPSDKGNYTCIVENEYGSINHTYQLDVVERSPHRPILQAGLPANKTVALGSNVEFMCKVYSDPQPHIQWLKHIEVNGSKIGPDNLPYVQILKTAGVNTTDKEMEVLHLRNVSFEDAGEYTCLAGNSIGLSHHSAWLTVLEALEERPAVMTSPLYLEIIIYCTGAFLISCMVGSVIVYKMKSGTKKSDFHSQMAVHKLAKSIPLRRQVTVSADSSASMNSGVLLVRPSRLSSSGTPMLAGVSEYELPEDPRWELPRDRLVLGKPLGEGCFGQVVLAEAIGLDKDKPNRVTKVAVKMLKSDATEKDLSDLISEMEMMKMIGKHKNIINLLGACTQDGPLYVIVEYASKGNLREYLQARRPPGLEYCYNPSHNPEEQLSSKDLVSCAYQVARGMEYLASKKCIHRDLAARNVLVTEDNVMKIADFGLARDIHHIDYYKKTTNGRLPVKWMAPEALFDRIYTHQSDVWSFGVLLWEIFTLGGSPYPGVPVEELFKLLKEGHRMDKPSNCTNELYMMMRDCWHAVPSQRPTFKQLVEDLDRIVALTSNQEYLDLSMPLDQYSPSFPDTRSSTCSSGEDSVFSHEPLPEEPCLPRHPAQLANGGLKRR
# How it was run: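 Cell-free recombinant kinase with fluorescent substrate, product separated by electrophoretic mobility shift; read 1 hour after dosing, loss of signal relative to DMSO. Initial screen in duplicate at 25 uM, actives followed in concentration series.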
# [12] = biological target: human Mitogen-Activated Protein Kinase 1 (MAPK 1), MAPK1 (gene 5594) (UniProt P28482); assay: NVS_ENZ_hMAPK1: NovaScreen (NVS) Enzymatic Assay for human Mitogen-Activated Protein Kinase 1 (MAPK 1) (AID 2283175)
# How it was run: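 Cell-free recombinant human MAPK1 enzymatic assay, fluorescence/electrophoretic mobility shift read at 1 h; loss of signal vs DMSO. Primary screen in duplicate at 25 uM; actives (e.g. ≥30% inhibition) run as concentration-response up to 50 uM.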
# [13] = biological target: human MET Proto-Oncogene, Receptor Tyrosine Kinase (MET), MET (gene 4233) (UniProt P08581); assay: NVS_ENZ_hMet: NovaScreen (NVS) Enzymatic Assay for human MET Proto-Oncogene, Receptor Tyrosine Kinase (MET) (AID 2283180)
# How it was run: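 Hits from a 25 uM duplicate screen were retested in concentration series up to 50 uM. Enzyme activity was measured by fluorescence after electrophoretic separation of product from substrate, 1 h after compound addition, relative to DMSO.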
# [14] = biological target: human p21 Activated Kinase 4 (PAK4), PAK4 (gene 10298) (UniProt O96013); assay: NVS_ENZ_hPAK4: NovaScreen (NVS) Enzymatic Assay for human p21 Activated Kinase 4 (PAK4) (AID 2283189)
# Sequence of human p21 Activated Kinase 4 (PAK4), PAK4 (gene 10298) (O96013 whole entry, looked up): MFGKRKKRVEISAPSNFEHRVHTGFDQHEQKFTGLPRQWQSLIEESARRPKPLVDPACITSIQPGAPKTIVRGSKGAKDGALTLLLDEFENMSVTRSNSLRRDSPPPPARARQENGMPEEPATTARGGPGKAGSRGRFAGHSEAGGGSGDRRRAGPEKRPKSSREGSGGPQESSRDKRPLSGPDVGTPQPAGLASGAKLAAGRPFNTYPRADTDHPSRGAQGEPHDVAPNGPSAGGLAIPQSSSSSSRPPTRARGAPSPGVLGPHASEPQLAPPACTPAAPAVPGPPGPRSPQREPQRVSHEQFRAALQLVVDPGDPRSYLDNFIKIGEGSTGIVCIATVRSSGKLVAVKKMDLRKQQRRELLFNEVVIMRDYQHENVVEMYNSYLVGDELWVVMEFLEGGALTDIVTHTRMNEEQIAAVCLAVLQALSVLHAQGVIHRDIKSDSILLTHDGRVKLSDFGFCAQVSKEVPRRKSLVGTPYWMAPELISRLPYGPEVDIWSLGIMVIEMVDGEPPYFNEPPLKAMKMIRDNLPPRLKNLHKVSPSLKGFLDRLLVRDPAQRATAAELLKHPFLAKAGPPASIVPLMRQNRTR
# How it was run: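 Extracted PAK4 enzyme activity read by fluorescence with mobility-shift separation 1 h after chemical addition. Duplicate single-concentration screen at 25 uM, DMSO as negative control.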
# [15] = biological target: human Protein Tyrosine Phosphatase Non-receptor Type 2 (PTPN2), PTPN2 (gene 5771) (UniProt P17706); assay: NVS_ENZ_hPTPN2: NovaScreen (NVS) Enzymatic Assay for human Protein Tyrosine Phosphatase Non-receptor Type 2 (PTPN2) (AID 2283207)
# How it was run: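 Activity measured as fluorescence after mobility-shift separation of substrate and product, 1 h after compound. Duplicate single-point 25 uM primary testing, concentration series for actives; inhibition scored as signal loss relative to DMSO baseline.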
# [16] = biological target: rat Adenylate Cyclase, Forskolin Stimulated, Adcy5 (gene 64532) (UniProt Q04400); assay: NVS_ENZ_rACFSKBinding: NovaScreen (NVS) Enzymatic Assay for rat Adenylate Cyclase, Forskolin Stimulated (AID 2283232)
# How it was run: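 Chemicals were first tested at 25 uM in duplicate, then hits run as concentration series with top concentration 50 uM. Enzyme source was rat forebrain membranes; radiometric filter read-out after 1 h, referenced to DMSO.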
# [17] = biological target: rat Acetylcholinesterase (AChE), Ache (gene 83817) (UniProt P37136); assay: NVS_ENZ_rAChE: NovaScreen (NVS) Enzymatic Assay for rat Acetylcholinesterase (AChE) (AID 2283233)
# How it was run: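 Compounds first screened at 25 uM in duplicate, then those passing threshold tested in concentration series up to 50 uM, against AChE from rat brain membranes. Enzyme activity read by absorbance at 0.33 h; inhibition scored versus DMSO.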
# [18] = biological target: rat Monoamine Oxidase, MAO-B, Peripheral (MAOBP), Maob (gene 25750) (UniProt P19643); assay: NVS_ENZ_rMAOBP: NovaScreen (NVS) Enzymatic Assay for rat Monoamine Oxidase, MAO-B, Peripheral (MAOBP) (AID 2283242)
# Sequence of rat Monoamine Oxidase, MAO-B, Peripheral (MAOBP), Maob (gene 25750) (P19643 whole entry, looked up): as the sequence (P19643 whole entry, looked up) above
# [19] = biological target: human Neonicotinoid receptor (NNR), CHRNA2 (gene 1135) (UniProt Q15822); assay: NVS_LGIC_hNNR_NBungSens: NovaScreen (NVS) Ligand-Gated Ion Channel Assay for human Neonicotinoid receptor (NNR) (AID 2283313)
# How it was run: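 Compounds first screened in duplicate at 25 uM, then actives re-tested in single-replicate dose series up to 50 uM. Binding measured as displacement of specific radioligand from neuroblastoma membrane receptors after 2 h, scintillation read on filters.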
# [20] = CCTE_Harrill_HTTr_Apoptosis_PRF_DMEM_12hr: (Pilot) CCTE's 12-hour Apoptosis Assessment for the High-Throughput Transcriptomics (HTTr) Platform, in MCF-7 cells cultured in phenol red-free DMEM + 10% charcoal-stripped fetal bovine serum, Harrill Lab (AID 2283985; active = hit-call score of the fitted dose curve at least 0.9, where 1 is the maximum; inactive = score below 0.9)
# How it was run: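 Caspase-3/7 activity by CellEvent Green high content imaging after 12 h compound exposure (eight concentrations) in MCF-7 grown in phenol red-free DMEM plus 10% charcoal-stripped serum; DMSO as baseline.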
# [21] = biological target: human Ephrin type-A Receptor 2 (EphA2), EPHA2 (gene 1969) (UniProt P29317); assay: NVS_ENZ_hEphA2: NovaScreen (NVS) Enzymatic Assay for human Ephrin type-A Receptor 2 (EphA2) (AID 2283155)
# How it was run: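 Enzyme activity of recombinant EphA2 read by fluorescence after mobility-shift separation, 1 h after dosing. Chemicals first tested at 25 uM (duplicate); those passing threshold run as concentration series, top 50 uM, single replicate, relative to DMSO.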
# [22] = biological target: human Ephrin type-B Receptor 2 (EphB2), EPHB2 (gene 2048) (UniProt P29323); assay: NVS_ENZ_hEphB2: NovaScreen (NVS) Enzymatic Assay for human Ephrin type-B Receptor 2 (EphB2) (AID 2283156)
# How it was run: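 Compounds were first tested in duplicate at 25 uM, with hits rerun singly in concentration series up to 50 uM. Enzyme activity on fluorescent substrate was read at 1 h by mobility-shift separation, scored as signal loss relative to DMSO.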
# [23] = biological target: human Caspase 10 (CASP10), CASP10 (gene 843) (UniProt Q92851); assay: NVS_ENZ_hCASP10: NovaScreen (NVS) Enzymatic Assay for human Caspase 10 (CASP10) (AID 2283133)
# How it was run: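 Fluorescence-intensity enzyme read-out of E. coli-expressed CASP10 activity, 1 h after compound. Single-point duplicates at 25 uM preceded concentration-response testing (top 50 uM) of hits; inhibition expressed as signal loss versus DMSO.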
structure (smiles),measurement,setting,value
COc1ccc(-n2nc(C(F)F)cc2-c2ccc(S(C)=O)cc2)cc1 (configuration not stated),outcome,[1],inactive
same,AC50,[2],4.96 µM (active)
Nc1ccc2c(c1)C(=O)c1ccccc1C2=O,outcome,Caspase-1 (Homo sapiens),inactive
same,AC50,[3],6.14 µM (active)
same,outcome,[4],inactive
same,AC50,[5],3.68 µM (active)
same,outcome,[2],inactive
O=C1c2c(O)cccc2Cc2cccc(O)c21,AC50,[1],0.484 µM (active)
same,AC50,Caspase-1 (Homo sapiens),5.01 µM (active)
same,AC50,[6],1.03 µM (active)
same,AC50,[7],15.7 µM (active)
S=C([S-])NCCNC(=S)[S-].[Mn+2],outcome,[8],inactive
same,AC50,[9],8.83 µM (active)
same,outcome,Caspase-1 (Homo sapiens),inactive
same,outcome,[6],inactive
same,AC50,[10],1.79 µM (active)
same,AC50,[11],19.1 µM (active)
same,AC50,[12],5.17 µM (active)
same,AC50,[13],20.5 µM (active)
same,AC50,[14],5.91 µM (active)
same,AC50,[15],0.295 µM (active)
same,outcome,[16],inactive
same,outcome,[17],inactive
same,outcome,[18],inactive
same,outcome,[19],inactive
same,outcome,[20],inactive
O=C(O)Cc1cc(I)c(Oc2cc(I)c(O)c(I)c2)c(I)c1,AC50,[1],2.92 µM (active)
same,AC50,[10],0.00511 µM (active)
same,outcome,[21],inactive
same,outcome,[11],inactive
same,AC50,[13],26.7 µM (active)
same,outcome,[14],inactive
same,outcome,[4],inactive
same,outcome,[20],inactive
COc1cc(-c2nc(NC(=O)c3cc4cc(C)cc(C)c4n3CC(=O)O)sc2CCC2CCCCC2)c(OC)cc1Cl,AC50,Caspase-1 (Homo sapiens),29.1 µM (active)
same,AC50,[6],7.75 µM (active)
CCCCCCCC/C=C\CCCCCCCC(=O)OC[C@@H](O)[C@H]1OC[C@H](O)[C@H]1O,outcome,[9],inactive
same,outcome,[10],inactive
same,AC50,[22],6.52 µM (active)
same,outcome,[11],inactive
same,outcome,[18],inactive
O=C1CCC(C2CCCCC2)CC1,outcome,[23],inactive
